The text below walks through data of PubChem BioAssay (NCATS).

“And” between values parts separate entries of the source, which are not always exact repeats. Equal entries are not always repeated. Results filed as inconclusive are left out. More than one record can exist for a structure, and the calls need not agree. Unmarked numbers belong to inactive results. The source made the active and inactive calls. Unless noted, the call rests on the fitted dose curve; in most records, active means well fitted curve in the direction sought with a large enough effect; inconclusive means small, poorly fitted or top-dose-only effect, or another doubt; inactive means no such curve, though single readings can be large; an effect the other way counts as inactive or inconclusive.

The target of assay [1] is Cellular tumor antigen p53 (Homo sapiens) (UniProt P04637). Nature of the assay: Primary qHTS for small molecule compounds that upregulate eGFP-tagged delta133p53alpha (in N-terminal) cells. (AID 2060322). Further: nearly all actives have a fitted effect of over 75% in size. Further: potency means the concentration at half of the fitted maximal effect.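 On activation: series mostly up to about 56 µM; 0% = DMSO vehicle and 100% = reference activator.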 The note with it: NCI-H358 eGFP-delta133p53alpha fluorescence, 24 h; activation: hits give high values. The method, boiled down:
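NCI-H358 cells pre-induced 24 h with 10 ng/ml doxycycline to express N-terminal eGFP-delta133p53alpha, then dosed 24 h at 37C without doxycycline; fixed, Hoechst-stained, GFP intensity by laser scanning cytometry, normalized to DMSO (0%) and 57.5 uM 5-azacytidine (100%).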

Assay [2] deals with Aldehyde dehydrogenase, mitochondrial (Homo sapiens) (UniProt P05091). Nature of the assay: qHTS for Inhibitors of the Aldehyde Dehydrogenase Family (ALDH2) Validation screens (AID 2061302; active means well fitted inhibition curve with a large enough effect; title and protocol of this record describe different tests;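 further: plate controls were DMSO vehicle for no effect and maximal DPI positive control response for full effect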). Background: qHTS replaces the single test concentration by a dilution series.
In assay [3] the target is Retinaldehyde dehydrogenase 3 (Homo sapiens) (UniProt P47895). Nature of the assay: qHTS for Inhibitors of the Aldehyde Dehydrogenase Family (ALDH1A3) Validation screen (AID 2061312). Further: on the % scale 0 is the no-effect control and ±100 the full control effect; nearly all actives have a fitted effect of over 45% in size.
In assay [4] the target is Cellular tumor antigen p53 (Homo sapiens) (UniProt P04637). Put plainly: Primary qHTS for small molecule compounds that upregulate eGFP-tagged delta133p53alpha (in C-terminal) cells. (AID 2060324). Further: potency means the concentration at half of the fitted maximal effect. The method, boiled down:
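NCI-H358 cells with doxycycline-inducible D133p53a-eGFP (C-terminal tag), pre-induced 24 h with 100 ng/ml doxycycline, plated 800/well in doxycycline-free medium and treated 24 h at 37 °C with compound titrations. Cells were then fixed and Hoechst-stained, and GFP intensity was read by laser scanning cytometry.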

Assay [5] is described as follows: BET inhibitor-based combinations targeting novel dependencies in MECOM-rearranged (r) AML: MV-4-11 cell line (AID 2202233). Further: potency means the concentration at half of the fitted maximal effect; nearly all actives have a fitted effect of over 45% in size. In short, it runs like this: (§1)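 Each compound is tested in an 11-point concentration series against 500 seeded cells/well for 48 hr. The luminescent viability signal is normalized to DMSO and blank wells, then reduced to AUC and a cell-line-centred Z-AUC.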

Assay [6] addresses Aldehyde dehydrogenase, mitochondrial (Homo sapiens) (UniProt P05091). Nature of the assay: qHTS for Inhibitors of the Aldehyde Dehydrogenase Family (ALDH2) Primary screen (AID 2061308).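 Further: plate controls were vehicle for no effect and reference inhibitor for full effect; nearly all actives have a fitted effect of over 55% in size.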
Assay [7] deals with Retinaldehyde dehydrogenase 3 (Homo sapiens) (UniProt P47895). Nature of the assay: qHTS for Inhibitors of the Aldehyde Dehydrogenase Family (ALDH1A3) Primary screen (AID 2061315).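 Further: plate controls were DMSO vehicle for no effect and reference inhibitor for full effect.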
A short description of assay [8]: BET inhibitor-based combinations targeting novel dependencies in MECOM-rearranged (r) AML: OCI-AML3 cell line (AID 2202232). Further: nearly all actives have a fitted effect of over 35% in size. Further: potency means the concentration at half of the fitted maximal effect. As to conditions: Potency: OCI-AML3 viability. The method, boiled down: (§2)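 A 48 hr incubation preceded viability reading by CellTiter-Glo, with 15 min room-temperature development. Dose series had 11 points; normalization used DMSO and empty wells; AUC was computed and mean-centered per line as Z-AUC.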

The nature of assay [9]: BET inhibitor-based combinations targeting novel dependencies in MECOM-rearranged (r) AML: HNT-34 cell line (AID 2202234). Further: nearly all actives have a fitted effect of over 35% in size. Further: potency means the concentration at half of the fitted maximal effect. The method, boiled down: as §1
A short description of assay [10]: BET inhibitor-based combinations targeting novel dependencies in MECOM-rearranged (r) AML: UCSD-AML1 cell line (AID 2202235). Further: nearly all actives have a fitted effect of over 40% in size. Further: potency means the concentration at half of the fitted maximal effect. The method, boiled down:
as §1

A short description of assay [11]: BET inhibitor-based combinations targeting novel dependencies in MECOM-rearranged (r) AML: AML-191 cell line (AID 2202236; further: nearly all actives have a fitted effect of over 35% in size; further: potency means the concentration at half of the fitted maximal effect). The method, boiled down: as §2
The nature of assay [12]: BET inhibitor-based combinations targeting novel dependencies in MECOM-rearranged (r) AML: SET-2 cell line (AID 2202231). Further: nearly all actives have a fitted effect of over 35% in size. Further: potency means the concentration at half of the fitted maximal effect.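 On viability: plate controls were DMSO treated cells for no effect and wells without cells for full effect.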 The note with it: SET-2 AML cells viability, CellTiter-Glo luminescence, 48 h; viability: hits give low values, concentration not given here. The method, boiled down: as §2
Background: In ATP-based viability assays light output follows the ATP content of the culture.

Assay [13] is described as follows: BET inhibitor-based combinations targeting novel dependencies in MECOM-rearranged (r) AML: AML-194 cell line (AID 2202237; further: nearly all actives have a fitted effect of over 40% in size; further: potency means the concentration at half of the fitted maximal effect). The method, boiled down: as §2
The target in assay [14] is Aldehyde dehydrogenase, mitochondrial (Homo sapiens) (UniProt P05091). Put plainly: qHTS for Inhibitors of the Aldehyde Dehydrogenase Family (ALDH2) Confirmatory screens (AID 2061303; active means well fitted inhibition curve with a large enough effect; title and protocol of this record describe different tests; further: on the % scale 0 is the no-effect control and ±100 the full control effect; nearly all actives have a fitted effect of over 45% in size).
Assay [15] is described as follows: qHTS for Inhibitors of the Aldehyde Dehydrogenase Family (ALDH1A2, ALDH1A3, ALDH2, ALDH3A1) (AID 2061307). Further: on the % scale 0 is the no-effect control and ±100 the full control effect; nearly all actives have a fitted effect of over 50% in size.
In assay [16] the target is Retinaldehyde dehydrogenase 3 (Homo sapiens) (UniProt P47895). Nature of the assay: qHTS for Inhibitors of the Aldehyde Dehydrogenase Family (ALDH1A3) Confirmatory screens (AID 2061311). Further: nearly all actives have a fitted effect of over 60% in size.
Assay [17] concerns the target Aldehyde dehydrogenase 1A1 (Homo sapiens) (UniProt P00352). Put plainly: qHTS for Inhibitors of the Aldehyde Dehydrogenase Family (ALDH1A1) Confirmatory screens (AID 2061316). Further: nearly all actives have a fitted effect of over 65% in size.

Cellular tumor antigen p53 (Homo sapiens), sequence (P04637 whole entry, looked up): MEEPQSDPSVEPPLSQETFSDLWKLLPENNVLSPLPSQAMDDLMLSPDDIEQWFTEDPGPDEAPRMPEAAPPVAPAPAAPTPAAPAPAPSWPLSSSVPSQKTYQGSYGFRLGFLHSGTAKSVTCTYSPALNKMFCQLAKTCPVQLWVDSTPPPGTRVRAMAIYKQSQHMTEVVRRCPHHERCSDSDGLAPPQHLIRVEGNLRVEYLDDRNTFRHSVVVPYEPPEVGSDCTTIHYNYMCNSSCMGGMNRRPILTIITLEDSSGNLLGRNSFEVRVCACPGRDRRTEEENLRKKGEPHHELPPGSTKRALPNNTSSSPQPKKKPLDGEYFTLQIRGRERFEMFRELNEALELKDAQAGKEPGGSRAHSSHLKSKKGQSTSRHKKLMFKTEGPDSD

Consider `CCCC(C(=O)OCCN(CC)CC)(c1ccccc1)c1ccccc1`, for which, in [1], the Potency is 34.7 µM (active) and the activation was -51.2%. The Potency entry in [2] is “inactive”. Further, the Potency entry in [3] was “inactive”.

As for `Oc1ccc(-c2nc(-c3ccc(F)cc3)c(-c3ccncc3)[nH]2)cc1`, the Potency is 38.5 µM (active) in assay [1] and 18.6 µM (active) in [5]. Further, the activation in assay [1] is 9.98% and -12.3%. Also, the Potency result in assay [4], in [2] and in assay [3] was “inactive” each time.

On to `COCCOC(=O)C1=C(C)NC(C)=C(C(=O)OC(C)C)C1c1cccc([N+](=O)[O-])c1` (centres undefined), for which the Potency in assay [1] is 6.92 µM (active). Further, the activation in assay [1] is -10.6%. The Potency result in assay [4], in [2] and in assay [3] was “inactive” throughout.

As to `COc1cc([C@@H]2c3cc4c(cc3[C@@H](O[C@@H]3O[C@@H]5CO[C@@H](c6cccs6)O[C@@H]5[C@H](O)[C@@H]3O)[C@H]3COC(=O)[C@H]23)OCO4)cc(OC)c1O`, in assay [1], the activation was -12.2%.

On to `CN(C)c1ccc(/C=C2\C(=O)Nc3ccccc32)cc1`, for which, in assay [1], the Potency is 43.2 µM (active) and the activation is -19.4%. Besides, the Potency result in [2] is “inactive”. For the same compound, the Potency entry in assay [3] is “inactive”.

With `Nc1nc2ncc(CNc3ccc(C(=O)N[C@@H](CCC(=O)O)C(=O)O)cc3)nc2c(=O)[nH]1`, the activation in [1] was -10%.

Consider `COc1cc(C=O)ccc1O`, for which the activation in assay [1] was 5.02%.

As for `CS(=O)(=O)c1cccc(CNc2nc(Nc3ccc4c(c3)CCC(=O)N4)ncc2C(F)(F)F)c1`, the Potency in [1] is 21.3 µM (active); in assay [8], 20.9 µM (active); in assay [5] it was 0.209 µM (active); in assay [9], 9.34 µM (active); in assay [10] it was 10.5 µM (active); in assay [11], 9.34 µM (active). Further, the activation in assay [1] is -20.3% and 55.5%. In addition, the Potency result in [2], in assay [6], in [3] and in assay [7] was “inactive” throughout.

In the case of `NC(=O)NO`, the Potency in assay [1] is 30.6 µM (active). Moreover, the activation in assay [1] is -16.4% and -32.9%. Further, the Potency result in [4], in [2], in [3], in assay [8], in assay [9] and in assay [10] was “inactive” each time. For the same compound, the Potency entry in [11] and in [13] was “inactive” throughout. Also, in assay [12], the viability (in general, a read-out of living cells in per cent, often relative to untreated cells) was 114%.

Take `Cc1ccc(O)c([C@H](CCN(C(C)C)C(C)C)c2ccccc2)c1`: the activation in assay [1] was 10.7%.

Consider `CN1C[C@H](C(=O)N[C@]2(C)O[C@@]3(O)[C@@H]4CCCN4C(=O)[C@H](Cc4ccccc4)N3C2=O)C[C@@H]2c3cccc4[nH]cc(c34)C[C@H]21`, for which, in assay [1], the Potency was 24.6 µM (active) and the activation is 7.67%. The Potency result in assay [2] is “inactive”.

For `CN1Cc2cc(C(=O)N3CCC(C4CCNCC4)CC3)ccc2NC(CC(=O)O)C1=O` (centres undefined), the activation in assay [1] was -16.7%.

As for `NC[C@H]1O[C@H](O[C@H]2[C@@H](O)[C@@H](O[C@H]3O[C@H](CO)[C@@H](O)[C@H](N)[C@@H]3O)[C@H](N)C[C@@H]2N)[C@H](N)C[C@H]1O`, the activation in assay [1] was 25.5%.

Take `O=C1Cc2cc(CCN3CCN(c4nsc5ccccc45)CC3)c(Cl)cc2N1`: the Potency in [1] is 27.6 µM (active). Besides, in assay [1], the activation was -69%. The Potency entry in assay [2], in assay [6] and in assay [7] was “inactive” in each case.

For the compound `COc1ccc(S(=O)(=O)Nc2nnc(CC(C)C)s2)cc1`, the activation in assay [1] is -11.7%.

`C/C=C1/[C@H](O[C@@H]2O[C@H](CO)[C@@H](O)[C@H](O)[C@H]2O)OC=C(C(=O)OC)[C@H]1CC(=O)O[C@@H]1O[C@H](CO)[C@@H](O)[C@H](O)[C@H]1O`: the activation in assay [1] was -32.8%.

On to `CCN(CC)CCOc1ccc(Nc2ncc3cc(-c4c(Cl)cccc4Cl)c(=O)n(C)c3n2)cc1`, for which the Potency in [1] was 5.44 µM (active); in assay [4] it was 26.9 µM (active); in [12] it was 3.72 µM (active); in assay [8] it was 2.63 µM (active); in assay [5], 0.59 µM (active); in assay [9], 0.0295 µM (active). For the same compound, the Potency is 2.95 µM (active) in assay [10], 2.35 µM (active) in assay [11] and 2.95 µM (active) in [13]. Besides, the activation in assay [1] is -1.41%. In addition, the Potency entry in assay [2], in assay [14], in assay [15], in assay [16] and in [17] was “inactive” in each case.

For `C/C(=C(\CCOP(=O)(O)O)SC(=O)c1ccccc1)N(C=O)Cc1cnc(C)nc1N`, the activation in assay [1] was -11.7%.

Regarding `[O-][n+]1cccc(/C(Cl)=N/OC[C@@H](O)CN2CCCCC2)c1`, the activation in assay [1] was -6.69%.

`C[C@]1(Cn2ccnn2)[C@H](C(=O)O)N2C(=O)C[C@H]2S1(=O)=O`: the activation in assay [1] was -22.6%.

Regarding `COC(=O)[C@H]1[C@H]2C[C@@H]3c4[nH]c5cc(OC)ccc5c4CCN3C[C@H]2C[C@@H](OC(=O)c2cc(OC)c(OC)c(OC)c2)[C@@H]1OC`, the results for the Potency in assay [1] and in assay [4] were 27.6 µM (active) and 26.9 µM (active), respectively. Moreover, the activation in assay [1] was -18%. For the same compound, the Potency result in assay [2], in assay [6], in assay [3] and in assay [7] was “inactive” throughout.

Take `Cc1cc2c(cc1S(N)(=O)=O)S(=O)(=O)CCC2`: the activation in assay [1] is -27.6%.

As to `CCC(C(=O)OCCN1CCOC(c2ccccc2)C1C)c1ccccc1` (centres undefined), in assay [1], the activation is -7.53%.

As to `CC(COc1ccccc1)NC(C)C(O)c1ccc(O)cc1` (centres undefined), the activation in assay [1] was 18.6%.

As to `CCN[C@H]1CN(CCCOC)S(=O)(=O)c2sc(S(N)(=O)=O)cc21`, the activation in assay [1] was 13%.

With `CCc1cccc(CC)c1NC(=O)CN(CC(=O)O)CC(=O)O`, the activation in assay [1] was 26.6%.

With `CC[C@]1(O)C[C@H]2CN(CCC3=c4ccccc4=N[C]3[C@@](C(=O)OC)(c3cc4c(cc3OC)N(C)[C@H]3[C@@](O)(C(N)=O)[C@H](O)[C@]5(CC)C=CCN6CC[C@]43[C@@H]65)C2)C1`, the activation in [1] is 31.2%.

Regarding `CC(C)COCC(CN(Cc1ccccc1)c1ccccc1)N1CCCC1` (centres undefined), the Potency is 34.7 µM (active) in assay [1]; 23.5 µM (active) in assay [12]; 18.6 µM (active) in assay [8]; 26.3 µM (active) in assay [5]; 16.6 µM (active) in assay [9]; 20.9 µM (active) in assay [10]. Also, the Potency in assay [11] was 20.9 µM (active); in assay [13], 23.5 µM (active). Besides, in assay [1], the activation is -16.2%. In addition, the Potency entry in assay [4], in assay [2] and in assay [3] was “inactive” throughout.

Regarding `NCC(=O)O`, the activation in [1] was 13%.

With `COc1cc(N)c(Cl)cc1C(=O)NC1CCN(CCCOc2ccc(F)cc2)CC1OC` (centres undefined), the activation in [1] is 13%.

In the case of `CC[C@H]1CN2CCc3cc(OC)c(OC)cc3[C@@H]2C[C@@H]1C[C@H]1NCCc2cc(OC)c(OC)cc21`, the Potency in [1] was 0.617 µM (active); in assay [4] it was 0.151 µM (active); in assay [12] it was 0.372 µM (active); in [8], 0.468 µM (active); in assay [5] it was 0.235 µM (active); in [9], 0.332 µM (active). Also, the Potency in [10] was 0.372 µM (active); in assay [11] it was 0.417 µM (active); in [13], 0.372 µM (active). In addition, in assay [1], the activation was 20.5%. Besides, the Potency result in [2] and in [3] was “inactive” each time.
